# Hits are enriched below; roughly 4.7% of the tested compounds scored in any of these assays.
# eIF4H inh: human eIF4H binding inhibitors, primary screen, translation initiation inhibitor project, biochemical, uHTS, fluorescence polarization. Eukaryotic translation initiation factor 4H (Homo sapiens), Q15056. eIF4H fluorescence polarization binding assay. inhibition, % at 35 µM. 290,000 tested, 0.94% active. AID 2012, 2009;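 note: calls also rest on retests at 20 µM and on dose response follow-up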
# PABP FP inh: PABP poly(A) RNA binding inhibitors, primary screen, biochemical, fluorescence polarization, uHTS. Polyadenylate-binding protein 1 (Homo sapiens), P11940. inhibition, % at 35 µM. 290,000 tested, 1% active. AID 2014, 2009;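 note: calls also rest on retests at 20 µM and on dose response follow-up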
# UBC9 SUMO inh: inhibitors of in vitro SUMOylation cascade, primary screen, biochemical, HTRF, uHTS | 290,000 tested, 0.36% active | inhibition, % at 35 µM | HTRF SUMOylation assay, SAE1/SAE2 + UBC9 | SUMO-conjugating enzyme UBC9 (Homo sapiens), P63279; in the data active = inhibition above about 50%, passing the limit was not always enough
# MLLE-PAM2 inh: inhibitors of PABP1 MLLE–PAM2 peptide binding, primary screen, biochemical, fluorescence polarization, FITC-PAM2, GST-MLLE | Polyadenylate-binding protein 1 (Homo sapiens), P11940 | inhibition, % at 20 µM | 360,000 tested, 0.36% active; in the data active = inhibition above about 35%, passing the limit was not always enough;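 note: plate controls were DMSO wells with GST-MLLE for no effect and wells lacking GST-MLLE protein for full effect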
# ALR H2O2 inh: inhibitors of human ALR sulfhydryl oxidase, primary screen, biochemical, H2O2 detection, HRP-luminol luminescence, single point; inhibition, % (concentration not given with the values); 290,000 tested, 3.8% active; purified ALR, DTT oxidation; FAD-linked sulfhydryl oxidase ALR (Homo sapiens), P55789;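 active = mean replicate inhibition above about 79%, with every replicate also reaching it, limit read from the data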
# Efflux pump inh: inhibitors of Candida efflux pumps in yeast, primary screen, S. cerevisiae, Nile Red, multiplex; S. cerevisiae Candida pump triplex; inhibition, % at 10 µM; 330,000 tested, 0.44% active; AID 485275, 2010;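 active = plate passing quality check with inhibition over a set limit, or well fluorescence over plate mean plus 4 SD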;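 note: Nile Red retained in pooled yeast measured as flow cytometry median fluorescence; 0% = buffer negative control and 100% = Enniatin B positive control; higher means more Nile Red kept so more efflux inhibition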
# * = called active by the depositor; · = no result given; + = active, no number. Unless noted, the rule behind the calls is not given here.
SMILES,eIF4H inh,PABP FP inh,UBC9 SUMO inh,MLLE-PAM2 inh,ALR H2O2 inh,Efflux pump inh
CN(C)NC(=O)c1ccsc1NC(=O)c1ccc(S(=O)(=O)N2CCCC2)cc1,-6,-7,-10,5,87*,0
O=C(NCCN1CCN(c2ccccc2)CC1)c1ccccc1F,-2,2,-2,-10,99*,0
CC(=O)CC(=O)Nc1ccn(-c2ccccc2)n1,-3,-6,8,15,82*,0
O=C1CC(N(C(=O)c2ccco2)c2cccc(Cl)c2)C(=O)N1c1cccc(Cl)c1 (configuration not stated),4,-4,2,7,-5,0
CCN1/C(=C2\C(=O)N(C)C(=S)N2c2ccccc2)C=Cc2ccccc21,-4,-2,8,-113,98*,0
CCC1(c2ccc(Cl)cc2)NC(=O)N(CC(=O)NC2CCCCCC2)C1=O (configuration not stated),·,·,·,-16,·,·
Cc1ccc(-n2nc3ccc(NC(=S)NC(=O)/C=C/c4ccco4)cc3n2)cc1,88,+,37,-7,2,0
CCOC(=O)[C@H]1[C@H]2COc3ccc(C)cc3[C@@H]2N2C(=O)c3cc(Cl)ccc3NC(=O)[C@@]12C,·,·,·,-1,-5,0
O=C(CCSCc1ccccc1Cl)NCc1ccco1,4,7,7,-3,93*,0
CC(=O)N1Cc2cc(N)ccc2Oc2ccccc21,4,15,10,-9,89*,0
Cc1cc(N2CCCC2)ccc1NC(=O)CN1C(=O)NC(C)(c2ccccc2)C1=O (configuration not stated),12,3,-11,-18,99*,0
Cc1cc(=O)[nH]c(SCC(=O)Nc2ccc(S(N)(=O)=O)cc2)n1,63*,+,27,21,99*,0
O=C(CSC1=NCCN1)Nc1ccccc1[N+](=O)[O-],-4,-14,2,32,99*,0
Cc1ccc(/C=N/Nc2cccc(C(=O)O)c2)s1,41,7,7,18,98*,0
O=S(=O)(c1cccc(C(F)(F)F)c1)N1CCN(S(=O)(=O)c2ccc3c(c2)OCCO3)CC1,·,·,·,6,-7,0
COc1ccccc1-n1c(C)cc(/C=C2\C(=N)N3N=C(CC(=O)N4CCOCC4)SC3=NC2=O)c1C,4,4,4,-20,-1,0
O=C(O)c1ccc(NC(=S)NC(=O)c2ccc(-c3ccc(Br)cc3)o2)cc1,47,-1,19,6,93*,0
CCc1c(C(=O)N/N=C/c2ccco2)nnn1-c1nonc1N,5,10,1,-3,·,0
Cc1cccc(-c2nc(CS(=O)CC(=O)NCCc3ccc(Cl)cc3)c(C)o2)c1 (configuration not stated),-5,10,-7,4,91*,0
Nc1ccn([C@@H]2O[C@H](CNCc3cnc(N4CCOCC4)s3)[C@@H](O)[C@H]2O)c(=O)n1,·,·,·,-2,·,·
COc1cc(/C=N/N=C2\CC3CCC2(C)C3(C)C)ccc1O (configuration not stated),-11,-10,12,7,99*,0
COc1ccccc1NS(=O)(=O)c1ccc(C(=O)NCCCN2CCCC2=O)cc1,·,·,·,18,-3,0
Cc1ccc(NC(=O)Cn2cc(C=O)c3ccccc32)cc1,-1,4,-2,-1,-1,0
COc1ccc(C(=O)NCc2ccc3c(c2)OCO3)cc1,-4,0,2,-10,0,0
CCOC(=S)SCC(=O)Nc1nc(-c2ccc(Br)cc2)cs1,-6,-4,-32,14,99*,0
CCOc1cc(/C=N/Nc2ncc(C)c(=O)[nH]2)ccc1O,9,5,13,-8,100*,1
COc1ccc(N2CCN(C3CCCN(C(=O)CN4CCCC4=O)C3)CC2)cc1 (configuration not stated),-4,2,2,-7,27,0
O=C(O)C1CC=CCC1C(=O)NNc1ccccc1 (configuration not stated),-1,0,2,7,47,0
COc1ccc(CN2CCNC(=O)C2CC(=O)NCc2csc(C)n2)c(F)c1 (configuration not stated),4,14,8,12,-13,0
